Source: PubChem (National Center for Advancing Translational Sciences (NCATS))
This is a sample that favours compounds with a hit; in the whole collection about 9% have one here.
G9a inh-1 = inhibitors of human histone lysine methyltransferase G9a; Q96KQ7; Potency, µM (doses to about 102 µM), for inactives: at the highest dose activity, negative = inhibition, actives largely listed as inhibitors; AID 504332; hit rate 8.8% among 350,000; G9a H3K9 monomethylation, AlphaScreen, 2 h; note: potency is the fitted concentration of half-maximal effect; % is set by controls: 0 for no effect and ±100 for the full control effect; nearly all actives have a fitted effect of over 75% in size
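Compounds were preincubated with 20 nM G9a for 15 min, after which biotinylated H3K9 peptide (500 nM) and SAM (20 uM) started a 2 h room-temperature reaction. Monomethylated product was quantified by antibody-based AlphaScreen chemiluminescence.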
BAZ2B block = blocks human BAZ2B. Q9UIF8. AID 504333. Potency, µM (titrated, usually from 114 µM), inactives show at the highest dose activity change, negative = inhibition, actives largely listed as inhibitors. AlphaScreen BAZ2B-H3K14Ac peptide displacement. hit rate 4.4% among 360,000; note: potency is the fitted concentration of half-maximal effect; % is set by controls: 0 for no effect and ±100 for the full control effect; nearly all actives have a fitted effect of over 60% in size
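AlphaScreen luminescence quantifies BAZ2B engagement of H3K14Ac peptide; the protein and biotinylated peptide are both at 50 nM final, buffer PBS pH 7.4 with 0.01% Tween-20, all steps at room temperature.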
PLK1 PBD inh = inhibitors of human PLK1 polo-box domain binding. Plk1 PBD binding of FITC phosphopeptide, fluorescence polarization. Potency, µM, for the others: max response, negative = inhibition, usual class: inhibitors. hit rate 2.8% among 360,000. AID 720504; note: potency is the fitted concentration of half-maximal effect; series mostly up to about 57 µM; % is set by controls: 0 for no effect and ±100 for the full control effect; nearly all actives have a fitted effect of over 65% in size
HP1b binding inh = HP1-beta chromodomain-methylated histone interaction inhibition; Potency, µM (top dose mostly 114 µM), for the others: at the highest dose activity change, negative = inhibition, hits mostly inhibitors; P83916; hit rate 0.56% among 390,000; AlphaScreen HP1-beta / biotin-H3K9me3 peptide binding; AID 540317; note: potency is the fitted concentration of half-maximal effect; nearly all actives have a fitted effect of over 70% in size
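Compound inhibition of the preformed complex between 50 nM HP1-beta and 50 nM biotinylated H3K9me3 peptide was read by AlphaScreen. Buffer was PBS pH 7.4 with 0.01% Tween-20. Incubations ran 30 min at room temperature, with 10 ug/mL donor/acceptor beads.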
JMJD2A Tudor = blocks the human JMJD2A Tudor domain; AlphaScreen JMJD2A-Tudor / H3K4me3 peptide binding; hit rate 4.4% among 390,000; O75164; AID 504339; Potency, µM (doses to about 114 µM), for the others: top-dose activity change, negative = inhibition, actives largely listed as inhibitors; note: potency is the fitted concentration of half-maximal effect; % is set by controls: 0 for no effect and ±100 for the full control effect; nearly all actives have a fitted effect of over 50% in size
12-LOX inh = ALOX12 (human) lipoxygenase inhibition | P18054 | purified 12hLO, xylenol orange hydroperoxide absorbance | Potency, µM (series often up to 108 µM), for the others: at the top dose activity change, negative = inhibition, hits mostly inhibitors | hit rate 1.1% among 580,000; note: potency is the fitted concentration of half-maximal effect; % is set by controls: 0 for no effect and ±100 for the full control effect
Target sequence (P18054 whole entry, looked up): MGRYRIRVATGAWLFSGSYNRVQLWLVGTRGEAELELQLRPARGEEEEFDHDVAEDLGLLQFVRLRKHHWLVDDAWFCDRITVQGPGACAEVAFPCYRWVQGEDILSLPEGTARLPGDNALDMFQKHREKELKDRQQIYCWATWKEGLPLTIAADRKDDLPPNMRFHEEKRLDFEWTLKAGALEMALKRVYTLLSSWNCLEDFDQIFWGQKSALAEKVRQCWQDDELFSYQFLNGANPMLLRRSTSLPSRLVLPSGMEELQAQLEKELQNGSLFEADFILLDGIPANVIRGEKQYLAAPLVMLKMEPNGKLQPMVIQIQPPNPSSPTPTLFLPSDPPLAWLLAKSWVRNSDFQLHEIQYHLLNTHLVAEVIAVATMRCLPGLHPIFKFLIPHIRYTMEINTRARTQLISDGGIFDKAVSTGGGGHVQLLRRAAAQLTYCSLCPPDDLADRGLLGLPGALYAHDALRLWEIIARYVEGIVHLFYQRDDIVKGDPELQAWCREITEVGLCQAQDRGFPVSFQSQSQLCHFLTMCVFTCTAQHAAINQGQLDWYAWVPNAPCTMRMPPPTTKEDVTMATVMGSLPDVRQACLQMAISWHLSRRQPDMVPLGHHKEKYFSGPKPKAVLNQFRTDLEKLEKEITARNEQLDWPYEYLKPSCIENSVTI
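Purified human 12hLO at 150 nM in 25 mM Hepes, 0.01% Triton X-100, pH 7.0, preincubated 15 min at room temperature with compound. Reaction started with 40 uM arachidonic acid, 30 min at room temperature. Hydroperoxide measured by Fe-xylenol orange, 573/405 nm absorbance ratio.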
G9a inh-2 = inhibits human G9a histone lysine methyltransferase, hit confirmation; Potency, µM, hits mostly inhibitors; G9a H3K9 monomethylation, AlphaScreen, 2 h; hit rate 89% among 370; shares compounds with JMJD2A Tudor; AID 588344; note: potency is the fitted concentration of half-maximal effect; nearly all actives have a fitted effect of over 65% in size
RGS4 inh = inhibits human RGS4, hit validation; shares compounds with JMJD2A Tudor; RGS4 GAP activity, Transcreener GDP fluorescence polarization; Potency, µM, most hits filed as inhibitors; hit rate 80% among 25; AID 602388
Starred values were filed as active, the others as inactive; i = inactive; ? = inconclusive; nt = not tested or not shown; [ ] = another dose, or the depositor's remark. Calls come from the whole dose curve; as a rule, active = well fitted curve in the direction sought with a large enough effect; inconclusive = small, poorly fitted or top-dose-only effect, or another doubt; inactive = no such curve, though single readings can be large; an effect the other way counts as inactive or inconclusive.

SMILES	G9a inh-1	BAZ2B block	PLK1 PBD inh	HP1b binding inh	JMJD2A Tudor	12-LOX inh	G9a inh-2	others
O=C(CNC(=O)c1ccc(Br)o1)Nc1ccc(N2CCCCCC2)cc1	2.2µM*	?	-6%	-11%	?	?	1*
COc1ccc(N2CCN(Cc3nc(-c4ccc(Cl)cc4Cl)no3)CC2)cc1	2.2µM*	35µM*	-1%	?	25µM*	?	4.5*
CCOC(=O)c1nn(-c2ccc(OC)cc2)c(=O)c2c(N)scc12	1.1µM*	50µM*	?	-15%	?	?	4*
CC(=O)Nc1ccc(/C=C/c2nc(-c3ccccc3O)n[nH]2)cc1	7%	8%	1%	45%	-9%	i	nt
O=C(CCN1C(=O)C2CC=C(Cl)CC2C1=O)NCc1ccco1 (stereo not drawn)	-9%[59 µM]	2%	-12%	32%	-26%	?	nt
Cc1cccc(NC(c2ccc(C)s2)c2ccc3ccc(C)nc3c2O)n1 (stereo not drawn)	1.8µM*	8%	?	-2%	-4%	?	0.4*
Cc1ccc(C(=O)Nc2ccc(N3CCCC3)cc2)cc1	1.6µM*	-8%	-10%	31%	-4%	?	1.3*
O=C1C(C2=NC(c3ccccn3)C3C(=O)N(c4ccc(Cl)cc4Cl)C(=O)C23)=C(O)c2ccccc21 (stereo not drawn)	4%	-26%	-11%	39%	0%[11.4 µM]	0%	nt
CCOC(=O)N1CCN(C(=S)NC(=O)c2cccc(OC)c2)CC1	nt	nt	0%	20%	-5%	?	nt
CCn1c(CSc2nc3ccccc3s2)nnc1SCC(=O)c1ccc(O)c(O)c1	0.79µM*	35µM*	-14%	-6%	45µM*	?	1.4*
Cc1ccc(S(=O)(=O)N(C)C)cc1NC(=O)COC(=O)C1CC(=O)N(c2ccc3c(c2)OCCO3)C1 (stereo not drawn)	-42%	-9%	-8%	3%	-12%	-11%	nt
CC(CC(=O)Nc1ccc(C(=O)NC2CC2)cc1)(C(=O)O)c1ccccc1 (stereo not drawn)	nt	nt	nt	nt	nt	8%	nt
OCCCCNc1cccc2ccccc12	?	?	-15%	-20%	?	?	5.6*
CCN(CC)c1ccc(NC(=O)Cn2nnc(-c3cccc(OC)c3OC)n2)c(C)c1	0.71µM*	-1%	0%	35%	-2%	-20%	7.1*
Cc1ccc(Nc2cc(-c3ccccc3)nc3ncnn23)cc1	-6%[59 µM]	-2%	0%	8%	-12%	102%	nt
O=C(O)c1nnsc1-c1csnn1	nt	nt	-5%	9%	-17%	?	nt
COc1ccc(C(=O)CSc2nnc(-c3ccco3)n2C)cc1	-8%[59 µM]	5%	-12%	32%	-9%	1%	nt
COC(=O)c1ccc(OC(=O)C2CC(=O)N(c3ccc(C)cc3C)C2)cc1 (stereo not drawn)	?	-3%	?	24%	-11%	-15%	28*
S=C(Nc1ccccn1)NC1CCCC1	0.35µM*	-23%	-12%	26%	-18%	45µM*	3.2*
CCc1ccc(OCC(=O)Nc2ccc(OC)cc2OC)c(-n2cnnc2)c1	nt	nt	nt	nt	nt	7%	nt
COc1cccc(CN2CC(C(=O)NCCCc3ccncc3)CCC2=O)c1 (stereo not drawn)	?	-2%	5%	22%	8%	6%	nt
COc1ccc2[nH]cc(CCNc3ncnc4ccc(-c5ccoc5)cc34)c2c1	-47%[0.501 µM]	nt	nt	nt	nt	-11%	nt	RGS4 inh=?
CC(=O)c1ccc(NC(=O)CSc2ccc(-c3cccs3)nn2)cc1	2.8µM*	-21%	nt	28%	?	?	6.3*
